Results: PubChem BioAssay AID504329 (Southern Research Specialized Biocontainment Screening …, 2011)
Screen size: about 340,000 compounds; about 1,000 (0.29%) were called active. These entries were drawn from the full list. Measured potencies and affinities stand elsewhere. Unmarked numbers belong to inactive results. Cut-off read from the data, not from the text of the source: inconclusive = inhibition above about 27% without an active follow-up result; inactive = below that.

assay: NS1A inhibition, H1N1 influenza, cell based functional assay (AID 504329); details: percent inhibition, at 12.5 µM, active compounds read high

Row | SMILES | inhibition [%]
1 | COc1ccc(/C=N/NC(=O)c2ccco2)cc1OCc1ccccc1 | 0.58
2 | COc1ccc(/C=N/NC(=O)c2cc(C)oc2C)cc1OCc1ccccc1 | 9.7
3 | CC(C)CCNC(=O)NC(=O)COc1ncnc2sccc12 | -13.5
4 | O=C(CSc1nncs1)Nc1cc(S(=O)(=O)N2CCOCC2)ccc1N1CCCC1 | -2.14
5 | O=C(COc1ccccc1[N+](=O)[O-])N1CCN(C(=O)c2ccco2)CC1 | 8.66
6 | CCOc1ccc2c(c1)C(=NNC(=O)c1ccccn1)c1cc(OCC)ccc1-2 | 7.92
7 | COc1ccc2c(c1)C(=NNC(=O)c1ccccn1)c1cc(OC)ccc1-2 | -2.18
8 | C/C(CC(=O)NC1CCCCCC1)=N\NC(=O)c1cnccn1 | 2.22
9 | C/C(=N\NC(=S)NC1CCCCC1)c1ccccc1 | 11.5
10 | CC(=O)c1nccs1 | -23
11 | S=C(NC1CCCC1)N1CCN(c2ccccn2)CC1 | -9.04
12 | C/C(=N\NC(=O)C1CC1)c1cccnc1 | -3.09
13 | CCNC(=S)N1CCN(c2ccccn2)CC1 | -6.5
14 | C/C(=N\NC(=S)NC1CCCCC1)c1cccs1 | 7.94
15 | C/C(=N/NC(=O)c1cnccn1)c1ccncc1 | 2.49
16 | COc1cc(SC)ccc1C(=O)Nc1ccc2c(c1)CCN2S(C)(=O)=O | 0.73
17 | CC(=O)Nc1cc(C(=O)OCC(=O)c2ccc(C)cc2)ccc1C | 2.61
18 | CCOc1ccc(-c2nc(S(=O)(=O)c3ccccc3)c(N3CCOCC3)o2)cc1 | 6.87
19 | CNC(=O)c1c(NC(=O)C2=COCCO2)sc2c1CCC(C)C2 (configuration not stated) | -0.48
20 | COc1ccc(CCN(Cc2ccccn2)C(=S)Nc2ccccc2F)cc1OC | 2.66
21 | Cc1cccc(N2CCN(C(=O)CCn3c(=O)[nH]c4ccsc4c3=O)CC2C)c1 (configuration not stated) | 14.2

Row | SMILES | inhibition [%]
22 | CC(C)[C@H](NC(=O)OCc1ccccc1)C(=O)OCC(=O)Nc1ccc(N2CCOCC2)cc1 | -2.26
23 | O=C(CSc1ccc(C(F)(F)F)cn1)Nc1ccccc1 | -2.05
24 | O=C(CSc1ncccn1)Nc1ccccc1 | -12.3
25 | O=C(CSc1ccccn1)Nc1ccc(NC(=O)CSc2ccccn2)cc1 | 3.94
26 | O=C(CSc1nnc(-c2ccccn2)o1)Nc1ccccc1 | -0.31
27 | O=C(N/N=C/C1CC2CCC1C2)c1ccc2c(c1)OCO2 (configuration not stated) | 4.78
28 | Cc1ccccc1C(=O)c1cccn1CC(=O)NCCCc1ccccc1 | -0.87
29 | CCOC(=O)c1c(C)[nH]c(C(=O)OCc2ccc(F)cc2)c1C | -5.78
30 | CCOC(=O)C1=C(COc2ccccc2)NC(=O)NC1c1ccc(Cl)cc1 (configuration not stated) | 3.45
31 | CCOc1ccc(C2NC(=O)NC(C)=C2C(=O)OCc2ccccc2)cc1 (configuration not stated) | -2.43
32 | CCOC(=O)C1=C(c2ccccc2)NC(=O)NC1c1ccc(OCC#N)c(OC)c1 (configuration not stated) | 1.47
33 | CCOC(=O)C1=C(c2ccccc2)NC(=O)NC1c1ccc(OC)c(OC)c1 (configuration not stated) | -15.2
34 | CCOC(=O)[C@@H]1[C@H]2COc3cc(OC)ccc3[C@@H]2N2C(=O)N(c3cccc(C)c3)C(=O)[C@]12C | 2.49
35 | COc1ccc(C2=CC(c3ccc(OC)c(OC)c3)c3c(c4ccccc4oc3=O)O2)cc1OC (configuration not stated) | 26.9
36 | Cc1ccc(NC2(C(N)=O)CCCC2)cc1 | -3.06
37 | CCC1=C(C)C(N2CCOCC2)=NP(N2CCOCC2)(N2CCOCC2)=N1 | 3.31
38 | CCC(Sc1nc(C)cc(=O)[nH]1)C(=O)Nc1sc2c(c1C#N)CCCC2 (configuration not stated) | -5.51
39 | CCCCCCNc1c([N+](=O)[O-])cc(C)cc1[N+](=O)[O-] | 28.9
40 | Cc1cc([N+](=O)[O-])c(NCCCCCCO)c([N+](=O)[O-])c1 | 11
41 | Cc1cc(C(=O)NC2CCCCCCC2)ccc1[N+](=O)[O-] | -15.4
42 | N#Cc1cc(NC2CCCC2)c([N+](=O)[O-])cc1C#N | 12.5

Row | SMILES | inhibition [%]
43 | CCCn1c2ccccc2c2cnn(CC(=O)NCCCOC)c(=O)c21 | 0.78
44 | CCN(CC(=O)Nc1c(F)cccc1F)C(=O)CNC(=O)c1ccco1 | -4.3
45 | CN1c2ccccc2N(C)C1(C)c1ccccc1 | 14.4
46 | CN1c2cccc3cccc(c23)N(C)C1(C)C | 20.9
47 | CC(C(c1ccc2c(c1)OCO2)c1c(N)n(C)c(=O)n(C)c1=O)[N+](=O)[O-] (configuration not stated) | -16.4
48 | COc1ccc(NC(=O)CSc2nnc3ccc(-c4cccnc4)nn23)cc1OC | -19.3
49 | COC(=O)c1ccc(C(=O)NC(=S)Nc2ccc3nc(SC)sc3c2)cc1 | -0.55
50 | NS(=O)(=O)c1cccc(NC(=O)COC(=O)COc2ccc3ccccc3c2)c1 | -0.29
51 | O=C(N/N=C/c1cccs1)c1ccc2c(c1)OCO2 | 8.44
52 | CN(C)c1ccc(N=Nc2ccc(C(=O)O)cc2)cc1 | -2.64
53 | CN(C)c1ccc2c(c1)OC(N)=C(C#N)C2c1cccc(F)c1 (configuration not stated) | -65.2
54 | CC(=O)c1ccc(N=Nc2ccc(N(C)C)cc2)cc1 | 13
55 | Nc1n[nH]c(N)c1N=Nc1cccc(F)c1 | 1.03
56 | Cc1c(Cl)c(C(F)(F)F)nn1CC(=O)NN | 3.69
57 | O=C(NCc1ccccn1)/C(=C/c1ccco1)NC(=O)c1ccccc1 | 1.38
58 | CCOC(=O)N1CCN(C(=O)c2sc3nc(-c4ccc(F)cc4)cn3c2C)CC1 | -1.44
59 | O=C(Cc1ccccc1)Nn1c(-c2ccccc2F)nc2ccccc2c1=O | -1.28
60 | CC1(O)CC2CC1C(C(=O)O)C2C(=O)O (configuration not stated) | -2.28
61 | CCn1cc([N+](=O)[O-])c(C(=O)N2CCCc3ccccc32)n1 | 4.06
62 | COc1ccc(F)cc1S(=O)(=O)n1cnc2ccccc21 | 2.94
